Assay results reported in PubChem BioAssay AID2417 (National Center for Advancing Translational Sciences (NCATS), 2010).
Out of some 140,000 compounds screened, about 4,300 (3.1%) were called active. Inconclusive results (about 21%) are left out. What follows is part of a selection rich in actives, with near analogues and random picks from the rest. Unmarked numbers belong to inactive results.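 Rule for the calls: active = readout at or below -70, meaning at least 70% loss of cells showing the perinucleolar compartment, a nuclear body marking cancer cells; inconclusive = readout between -30 and a set limit; inactive = the rest.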

experiment: High Content Assay for Compounds that inhibit the Assembly of the Perinucleolar Compartment; details: PC3M PTB-GFP, PNC prevalence imaging, 16 h; at 10 µM; active compounds read low;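 note: plate controls were DMSO wells for no effect and camptothecin positive control wells for full effect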
Procedure, shortened: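 Read-out is percentage of cells bearing a perinucleolar compartment, from automated 20x imaging of fixed, Hoechst-stained PC3M PTB-GFP cells. Cells were seeded 4 h, then exposed 16 h to compound (23 nl of library stock) in duplicate plates.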

Compound	activity change (PNC), negative = inhibition
CCOc1ccc(NCCC(=O)c2ccc3c(c2)OCO3)cc1	23%
Cc1cc(C)n(-c2nc(SCC(=O)N3CCCC3)c3c4c(sc3n2)CCCC4)n1	26%
Cc1cccc(N=C2NN=C(c3c[nH]c4ccccc34)CS2)c1	57.4%
Cc1ccc(Cn2c(NC(=O)c3ccco3)nc3ccccc32)cc1	2.65%
COc1cc(/C=N/O)ccc1OCc1ccc([N+](=O)[O-])cc1	15.8%
O=C(c1cc(Cl)cc(Cl)c1)N1CCC(=O)N(C(COCc2ccccc2)Cc2ccccc2)CC1 (centres undefined)	27.5%
Cc1ccccc1CN(c1ccc(C(=O)NCC2CCCO2)cc1)S(C)(=O)=O (centres undefined)	-1.65%
CCc1ccc2c(c1)C(c1ccc([N+](=O)[O-])cc1)=NNC(c1ccccc1)=N2	34.2%
Cn1cc(C(=O)NCc2ccccc2F)cn1	-25.6%
CN1CCN(CC(=O)Nc2sc3c(c2C#N)CCC(C(C)(C)C)C3)CC1 (centres undefined)	-86.5% (active)
CC1CCN(S(=O)(=O)c2ccc(S(=O)(=O)NCc3ccco3)cc2)CC1	-100% (active)
COC(=O)C1=CN(C)C=C(C(=O)OC)C1c1ccc(Cl)cc1Cl	-80.4% (active)
NS(=O)(=O)c1ccc(CCNC(=S)Nc2ccc(S(N)(=O)=O)cc2)cc1	74.6%
COc1ccc(-n2nc3c(c2NC(=O)Cc2cccc(C)c2)CS(=O)C3)cc1 (centres undefined)	1.65%
FC(F)(F)c1cccc(-c2cc3ccccc3nc2N2CCCC2)c1	-94.9% (active)
CCNS(=O)(=O)c1ccc(NC(=O)Nc2cccc(C(F)(F)F)c2)cc1	-8.69%
CC(=O)c1ccc(NC(=O)Nc2ccc([N+](=O)[O-])cc2C)cc1	-13%
COc1ccc(/C(N)=N/OC(=O)CCCc2ccccc2)cc1	-16.1%
Cc1ccc(OCC(=O)N/N=C\c2ccco2)c(C)c1	54.4%
FC(F)(F)c1cc(-c2ccco2)nc(N2CCOCC2)n1	27.9%
COc1cccc(/C=N/NC(=O)c2cccc([N+](=O)[O-])c2)c1OS(=O)(=O)c1ccc(C)cc1	20.7%
CC(=O)Nc1ccc(NC(=O)C(C)OC(=O)c2ccccc2C(=O)c2ccc(Cl)c([N+](=O)[O-])c2)cc1 (centres undefined)	14.8%
CC1=C(C(=O)Nc2ccccc2)C(c2ccco2)C(C#N)=C(SCC(N)=O)N1 (centres undefined)	-15.2%
COc1cc2c(cc1OC)CN(C(=O)c1ccc(S(=O)(=O)N3CCCCCC3)cc1)CC2	-8.24%

Compound	activity change (PNC), negative = inhibition
N=c1c2c(-c3ccccc3)c(-c3ccccc3)n(Cc3ccccc3)c2ncn1CCCO	-90.2% (active)
O=C(CCc1[nH]c2ccccc2c1Sc1ccccc1)N(CCO)CCO	85.7%
COc1ccc(C(=O)COC(=O)c2ccc3ccccc3n2)cc1	-89.8% (active)
Cc1ccc(C2C3=C(Nc4[nH]n(-c5ccccc5)c(=O)c42)c2ccccc2C3=O)cc1 (centres undefined)	-4.45%
CC(C)c1nccn1S(=O)(=O)c1cc([N+](=O)[O-])ccc1Cl	2.64%
O=C(CNC(=O)Cc1ccccc1)NCC(=O)OCC(=O)c1ccccc1Cl	90.5%
Cc1ccc(S(=O)(=O)N(C)C)cc1NC(=O)/C=C/c1cccs1	-119% (active)
COc1ccccc1N1CCN(C(=O)c2cc(-c3ccc(Cl)c(Cl)c3)on2)CC1	321%
C/C(CC(=O)Nc1cccc(F)c1)=N\NC(=O)C(=O)NC1CCCCC1	0.469%
Cc1cccc(C(=O)OCC(=O)Nc2sc3c(c2C#N)CCC3)c1	5.52%
CC(C)CNC(=O)c1cc(-c2ccc(Br)cc2)on1	-2.59%
CNC(=S)N/N=C/c1ccc(OCc2ccccc2)c(Br)c1	23.4%
CC(OC(=O)c1ccccc1N1C(=O)C2C3CCC(C3)C2C1=O)C(=O)c1ccccc1 (centres undefined)	-15.7%
COc1cc(OC)cc(C(=O)Nc2ccc(S(=O)(=O)Nc3cc(C)on3)cc2)c1	-25.6%
COc1ccc(C(=O)COC(=O)COc2ccc(C)c(C)c2)cc1	-83.5% (active)
O=C(CCc1ccccc1)Nc1nn[nH]n1	50.3%
Cc1ccc(NC(=O)Cn2cccc2C2=NC(c3ccccc3)CO2)c(C)c1 (centres undefined)	17.1%
CCOC(=O)C(NC(=O)CC(C)C)(Nc1sc2c(c1C(N)=O)CCCC2)C(F)(F)F (centres undefined)	0.0946%
N#C/C(=C\c1ccccc1C(F)(F)F)C(=O)Nc1ccccc1F	-16.5%
CCOC(=O)C1=C(C)N=C2c3ccccc3C(=O)C2C1c1ccc(Br)cc1 (centres undefined)	-24.2%
O=C(CN1CCN(c2ccc(O)cc2)CC1)Nc1cc(S(=O)(=O)N2CCOCC2)ccc1Cl	32%
Cc1ccc(SCC(=O)Nc2ncc(C)s2)cc1	34.4%
Cc1cc(NC(=O)Nc2ccccc2)n(-c2ccccc2)n1	15.1%
CCc1nnc(NC(=O)C2CC(=O)N(c3ccc4c(c3)OCCO4)C2)s1 (centres undefined)	-107% (active)

Compound	activity change (PNC), negative = inhibition
CCOC(=O)c1ccc(NC(=O)CSc2nnc(COc3ccccc3OC)n2C)cc1	-83.9% (active)
Cc1ccc(C(=O)COC(=O)CCCC(=O)NC2CCCCC2)cc1[N+](=O)[O-]	17%
CCNC(=O)NC(=O)C(C)OC(=O)C1CCN(S(=O)(=O)c2ccccc2F)CC1 (centres undefined)	-28.8%
Cc1ccc(C(=O)C(=S)N2CCOCC2)cc1	-3.45%
O=C(Nc1ccccc1)N1CCN(Cc2ccccc2)CC1	47.3%
CC1CCN(c2ccc(S(=O)(=O)Nc3cc(C(=O)O)cc(C(=O)O)c3)cc2[N+](=O)[O-])CC1	-0.23%
Cc1cc(C(F)(F)F)nn1-c1nc(-c2ccco2)cc(C(F)(F)F)n1	-13%
Cc1cc(C)nc(NC(=O)Nc2ccccc2C(F)(F)F)n1	-23.4%
COc1ccc(NC(=O)CN2CCN(S(=O)(=O)c3ccc(F)cc3)CC2)cc1Cl	-123% (active)
CCOC(=O)c1cc2n(c1N)-c1ccccc1C2=O	32%
CCCCN(CC)CCNC(=O)c1[nH]c(C)c(C(C)=O)c1C	-4.29%
Cc1cc(=O)n2nc(N3CCCC(C(=O)NCCC4=CCCCC4)C3)sc2n1 (centres undefined)	6.76%
O=C(Nc1cn(-c2ccccc2)nc1-c1ccccc1)c1ccccc1	22.3%
Cc1ccc(OCC(=O)N/N=C/c2ccncc2)cc1	28.2%
S=C(NCCc1ccccc1)NCC1CCCO1 (centres undefined)	-9.43%
CCOC(=O)C1=C(C)NC(C)=C(C(=O)OCC)C1C1=COCCO1	12%
CCS(=O)(=O)N1Cc2ccccc2CC1C(=O)Nc1nc2ccc(F)cc2s1 (centres undefined)	48.1%
CC(C)CCNC(=O)c1cccnc1Sc1ccccc1	23.2%
COCCCN(C(=S)Nc1c(C)cc(C)cc1C)C(C)c1ccncc1 (centres undefined)	-82.2% (active)
N/C(=N\OC(=O)CC1CCCCC1)c1ccccc1	-25.3%
CCC(=O)Nc1c(C)n[nH]c1C	0.725%
Cc1cc(C)nc(N2CCN(c3ncnc4c3oc3ccccc34)CC2)n1	-114% (active)
CCOc1ccc(NC(=O)c2ccc(CSc3nnnn3C)cc2)cc1	-8.75%
O=C(c1ccc2c(c1)OCO2)N1CCNc2ccccc2C1	-29.9%

Compound	activity change (PNC), negative = inhibition
Cc1nc2c(c(=O)n1Cc1ccco1)c1nc3ccccc3nc1n2Cc1ccccc1	32.1%
CCOC(=O)c1[nH]c2c(c1-c1ccccc1)C(=O)CC(c1ccc(Cl)cc1)C2 (centres undefined)	35.7%
COCCn1c(=O)[nH]c2cc(C(=O)NCc3cccnc3)ccc2c1=O	-86.1% (active)
CCn1c(Cc2ccccc2)nnc1SCC(=O)Nc1ccccc1	-27.9%
CCOC(=O)Nc1sc(C(=O)N(C)C)c(C)c1C(=O)OCC	10.4%
O=C(C(Cl)Cl)N1CCN(c2ccccn2)CC1	42.3%
CCOC(=O)c1c(NC(=O)c2ccc(N3CCOCC3)c([N+](=O)[O-])c2)sc(C)c1C	28.7%
CCC(CC)NC(=O)/C=C/c1cccc([N+](=O)[O-])c1	-18.8%
CNS(=O)(=O)c1ccc(N2CCCC2=O)c([N+](=O)[O-])c1	-24.4%
Cc1cccc(C(=O)NCC(=O)OCC(=O)N2CC3(C)CC2CC(C)(C)C3)c1 (centres undefined)	-3.76%
CCC(=O)Nc1c(S(=O)(=O)c2ccccc2)c2nc3ccccc3nc2n1Cc1ccccc1	8.42%
COC(=O)c1ccc(NCC(=O)c2ccccc2)cc1	-26.4%
Cc1ccc(C(=O)OCC(=O)NCc2ccc3c(c2)OCO3)s1	-9.27%
CC1(C)Cc2cccc(OCC(=O)Nc3nccs3)c2O1	-87.8% (active)
CCNc1ccc(C(=O)OCC(=O)N2c3ccccc3NC(=O)C2(C)C)cc1[N+](=O)[O-]	-112% (active)
Cc1cc(NC(=O)COC(=O)COc2ccc(Cl)cc2C)c([N+](=O)[O-])cc1C	-20.6%
CN(C)/N=C/c1cc(Cl)cc([N+](=O)[O-])c1O	3.04%
CCCCOC(=O)Cn1c(=N)n(CCN(CC)CC)c2ccccc21	33.2%
O=C(c1ccc2c(c1)OCO2)N1CCOCC1	-100% (active)
Cc1c(NC(=O)Nc2ccccc2Cl)sc(=S)n1C	-119% (active)
Cc1cc(/C=C2\SC(=Nc3ccc(N4CCOCC4)cc3)N(C)C2=O)c(C)n1-c1cccnc1	-27.8%
Cc1cc(C(=O)NNC(=S)NC(C)c2ccccc2)cs1 (centres undefined)	1.77%
